Screening results (PubChem)
The list is not random: actives were taken first. Their share in the collection is about 2%.
IL-2 act = IL-2 activation; IL-2 activation reporter assay, cell-based qHTS; stimulated with anti-CD3/CD4/CD28 beads; in transgenic mouse T cells; activation, % (series mostly up to about 46 µM); hit rate 0.065% among 360,000; in the data active = activation above about 50%; inconclusive = mostly about 30% to 49%
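Quantitative HTS in unstimulated transgenic mouse T cells, with memory T cells as non-tolerant control and PMA/ionomycin as tolerance-bypass control. Compound pretreatment lasted 60 minutes before 18 h bead stimulation; EGFP/DsRed fluorescence read.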
ClpP mod = qHTS Assay for Activators of ClpP | Potency, µM (series often up to 57.5 µM) | ATP-dependent Clp protease proteolytic subunit (Bacillus subtilis (strain 168)), P80244 | hit rate 1.9% among 340,000 | purified B. subtilis ClpP, FRET peptide cleavage, 20 min; active = well fitted falling curve with a large enough effect; inconclusive = small, poorly fitted or top-dose-only effect; inactive = no such curve, though single readings can be large or run the other way; note: the source files actives as falling curves though it sought activators and does not explain the sign; nearly all actives have a fitted effect of over 65% in size
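FRET quenching reversal measured ClpP activation: 10 microg/mL B. subtilis ClpP at pH 8 with the FRET-FV decapeptide, read at 430 nm after 320 nm excitation. The 20-min minus 0-min signal was scaled between DMSO/no-enzyme wells and ADEP (5.8 microM final).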
NPSR antagonist = antagonists of human neuropeptide S receptor cAMP signaling | Q6W5P4 | CHO-NPSR cells, cAMP TR-FRET, antagonist mode | Potency, µM (doses to about 38.3 µM), usual class: inhibitors | hit rate 1% among 220,000 | AID 1461; note: nearly all actives have a fitted effect of over 50% in size
PKM2 act = increases activity of human pyruvate kinase M2; P14618; hit rate 0.34% among 260,000; AID 1631; Potency, µM (highest dose often 57.5 µM), usual class: activators; purified PKM2, Kinase-Glo ATP luminescence, activation; response scale: 0% is enzyme alone, no compound; note: nearly all actives have a fitted effect of over 55% in size
Target sequence (P14618 whole entry, looked up): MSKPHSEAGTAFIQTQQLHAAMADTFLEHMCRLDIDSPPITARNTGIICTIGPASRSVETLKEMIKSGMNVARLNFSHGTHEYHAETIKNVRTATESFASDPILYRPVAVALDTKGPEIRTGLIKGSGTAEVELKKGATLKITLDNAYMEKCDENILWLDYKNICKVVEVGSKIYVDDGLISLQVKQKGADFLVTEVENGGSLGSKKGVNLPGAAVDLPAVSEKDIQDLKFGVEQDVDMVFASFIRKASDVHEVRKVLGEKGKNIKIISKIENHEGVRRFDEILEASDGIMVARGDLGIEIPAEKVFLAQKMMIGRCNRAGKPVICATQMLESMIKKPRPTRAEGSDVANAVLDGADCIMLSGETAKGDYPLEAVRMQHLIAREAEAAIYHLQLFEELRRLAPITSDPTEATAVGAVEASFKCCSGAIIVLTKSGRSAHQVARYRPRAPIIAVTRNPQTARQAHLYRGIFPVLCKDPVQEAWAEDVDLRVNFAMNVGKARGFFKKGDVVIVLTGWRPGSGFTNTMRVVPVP
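hPK-M2, >95% pure; 0.1 mM ADP / 0.5 mM PEP final; imidazole pH7.2 buffer w/ 7 mM MgCl2, 50 mM KCl; 1 h RT; Kinase-Glo lum. Intermediate enzyme activity for dual inhibitor/activator qHTS.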
Each line names hits and unclear results; the compound was inactive in the other large screens. Unless noted, calls come from the whole dose curve; as a rule, active = well fitted curve in the direction sought with a large enough effect; inconclusive = small, poorly fitted or top-dose-only effect, or another doubt; inactive = no such curve, though single readings can be large; an effect the other way counts as inactive or inconclusive.

Cn1c(=O)n(C)c2cc(NC(=O)c3ccccc3[N+](=O)[O-])c(Br)cc21	PKM2 act 7.9µM (no result: ClpP mod)
N#CCCN1CCN(C2=NC(=O)C(=C3CCCCC3)S2)CC1	NPSR antagonist 20µM
COc1ccc(NS(=O)(=O)c2ccc(-c3coc(C)n3)cc2)c(OC)c1	none (no result: NPSR antagonist, PKM2 act)
CCc1ccc2oc(-c3cc(NC(=O)c4cc(OC)c(OC)c(OC)c4)ccc3O)nc2c1	none (no result: IL-2 act, NPSR antagonist, PKM2 act)
C=CCn1c(CCC(=O)O)ccc1-c1ccccc1	ClpP mod 28µM
Fc1ccc(-c2nc3ccc(Br)cn3c2Cc2ccccc2)cc1	none (no result: NPSR antagonist, PKM2 act)
Cc1cc(-c2ccccc2C(=O)O)on1	none
COc1cccc2sc(Nc3nc(-c4ccccn4)cs3)nc12	NPSR antagonist 1µM (no result: IL-2 act, ClpP mod)
CCCc1cc(N2CCN(C(=O)c3ccco3)CC2)n2c(nc3ccccc32)c1C#N	ClpP mod 35µM, NPSR antagonist inconclusive
CCOc1ccc2[nH]c(=O)c(CN(CCO)Cc3nnnn3CCc3ccccc3)cc2c1	ClpP mod 32µM
Cc1coc2c(C)c3oc(=O)c(CC(=O)N4CCCCC4)c(C)c3cc12	none (no result: IL-2 act, NPSR antagonist, PKM2 act)
COc1cc2c(cc1NC(=O)COc1ccccc1OC)oc1ccccc12	ClpP mod 25µM, NPSR antagonist inconclusive
COc1ccc(CC(=O)Nc2ccc(N3CCN(c4ccc(OC)cc4)CC3)c(C#N)c2)cc1	none
COc1ccc(OC)c2c(=O)cc(C(=O)O)[nH]c12	none
CCOC(=O)c1cnc2c(ccc3ccccc32)c1NCCO	ClpP mod 28µM
COc1ccc(CCNC(=O)CCNC(=O)c2ccco2)cc1OC	none (no result: NPSR antagonist)
COc1ccc(COC(=O)CCS(=O)(=O)c2ccc(C)cc2)cc1F	none (no result: NPSR antagonist, PKM2 act)
Cc1ccccc1CS(=O)(=O)CCC(=O)N1CCN(c2ccc(N3CCOCC3)nn2)CC1	ClpP mod 22µM
Nc1c(C(=O)NC2CCCCC2)c2nc3ccccc3nc2n1/N=C/c1ccco1	none (no result: IL-2 act, ClpP mod)
O=C(CSc1nc(C2CC2)nc2ccccc12)N1c2ccccc2Sc2ccccc21	ClpP mod 13µM, NPSR antagonist inconclusive
COC(=O)c1cc(C)nc(Sc2ccccc2N)n1	PKM2 act inconclusive (no result: ClpP mod)
O=c1oc2ccccc2cc1-c1nc2ccccc2o1	none
CCC(C)(C)NC(=O)CN(C(=O)c1ccc(N2CCCC2)nc1)c1ccc(F)cc1	none (no result: NPSR antagonist)
CO/N=C/NC(=O)NOCc1ncc(C(F)(F)F)cc1Cl	none
O=C(NCC(c1ccc(F)cc1)N1CCOCC1)c1cccc(Br)c1 (stereo not drawn)	none
O=C(COC(=O)CNC(=O)C1CCCCC1)Nc1ccccc1	none (no result: ClpP mod, NPSR antagonist, PKM2 act)
COc1ccc(-c2cc(C(=O)Nc3cc(OC)c(OC)c(OC)c3)no2)cc1	none (no result: NPSR antagonist, PKM2 act)
COc1ccc([N+](=O)[O-])cc1-c1[nH]c(-c2ccc(C(=O)O)cc2)nc1-c1ccccc1	none (no result: NPSR antagonist)
COc1cc(NC(=O)CSCc2cnn(-c3ccccc3)c2-n2cccc2)cc(OC)c1	none
COc1ccccc1N(C)S(=O)(=O)c1ccc(Cl)c(C(=O)N2CCC2)c1	ClpP mod 18µM (no result: NPSR antagonist, PKM2 act)
O=c1[nH]ncc(N2CCCC2)c1Cl	none (no result: ClpP mod)
Cc1ccc(/C=C2\OC(=O)c3ccccc32)cc1	ClpP mod 28µM
O=c1ccsn1Cc1ccccc1	PKM2 act 5µM
CCCCNS(=O)(=O)c1ccc2nc(SCC(=O)c3ccc(C#N)cc3)[nH]c2c1	PKM2 act 22µM
COc1ccc2nc(N3C(=O)C(O)=C(C(=O)c4ccco4)C3c3ccc(C)o3)sc2c1 (stereo not drawn)	none (no result: ClpP mod, NPSR antagonist, PKM2 act)
COc1ccc(CCNC(=O)CC(=O)N/N=C/c2ccc(C(=O)O)cc2)cc1OC	ClpP mod 14µM (no result: NPSR antagonist)
O=C(Cn1c(-c2cccs2)cc2cc(Cl)ccc21)N1CCCCC1	ClpP mod 35µM (no result: IL-2 act, NPSR antagonist, PKM2 act)
Cc1ccc2nc(-c3ccc(NC(=O)COc4ccccc4)cc3)sc2c1	none (no result: IL-2 act, NPSR antagonist, PKM2 act)
CCS(=O)(=O)c1ccc2oc(Nc3ccc(C(C)C)cc3)nc2c1	ClpP mod 32µM
